The values that follow come from PubChem BioAssay.

The nature of experiment [1]: antimalarial activity against Dd2 strain (AID 2302;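 active = growth inhibition above 50% at the single 2 µM test dose, taken to imply half-maximal potency below 2 µM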;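 also: 0% = DMSO untreated growth and 100% = chloroquine plus artemisinin killed control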). To be noted: P. falciparum Dd2 in RBCs, LDH growth readout, 72 h; at 2 µM; hits give high values.
Experiment [2] in a line: human hepatoma cell viability loss – ATP luminescence, cytotoxicity control for P. falciparum antimalarial project, primary screen (AID 2303;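 active = inhibition above 50%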;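 also: 0% = DMSO wells and 100% = digitonin-killed cells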). To be noted: HepG2 viability, 24-48 h, at 10 µM, hits give high values.
Experiment [3] concerns the target L-lactate dehydrogenase (Plasmodium falciparum (isolate CDC / Honduras)) (UniProt Q27743). Kind of experiment: PfLDH activity inhibition – cell lysate, 3D7 strain, counter-screen for P. falciparum growth inhibition project (AID 2304).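 Also: 0% = vehicle and 100% = reference inhibitor.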 To be noted: P. falciparum 3D7 crude extract, LDH APAD/NBT absorbance; at 2 µM; hits give high values.
The nature of experiment [4]: inhibition of 3D7 malaria parasite growth – strain 3D7 (AID 2306).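 Also: 0% = DMSO wells and 100% = chloroquine plus artemisinin control wells.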 The settings on record: P. falciparum 3D7 erythrocytic growth, LDH absorbance, 72 h; at 2 µM; hits give high values.
The target in experiment [5] is Calcium-dependent protein kinase 1 (Plasmodium falciparum (isolate 3D7)) (UniProt P62344). Kind of experiment: PfCDPK1 kinase inhibitors, biochemical, TCAMS library (AID 1159585; cut-off not given, nearly all actives have IC50 up to about 0.98 µM;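 also: inhibitors leave more ATP so luminescence rises with inhibition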). The settings on record: recombinant PfCDPK1, Kinase-Glo ATP depletion luminescence.
Calcium-dependent protein kinase 1 (Plasmodium falciparum (isolate 3D7)), sequence (P62344 whole entry, looked up): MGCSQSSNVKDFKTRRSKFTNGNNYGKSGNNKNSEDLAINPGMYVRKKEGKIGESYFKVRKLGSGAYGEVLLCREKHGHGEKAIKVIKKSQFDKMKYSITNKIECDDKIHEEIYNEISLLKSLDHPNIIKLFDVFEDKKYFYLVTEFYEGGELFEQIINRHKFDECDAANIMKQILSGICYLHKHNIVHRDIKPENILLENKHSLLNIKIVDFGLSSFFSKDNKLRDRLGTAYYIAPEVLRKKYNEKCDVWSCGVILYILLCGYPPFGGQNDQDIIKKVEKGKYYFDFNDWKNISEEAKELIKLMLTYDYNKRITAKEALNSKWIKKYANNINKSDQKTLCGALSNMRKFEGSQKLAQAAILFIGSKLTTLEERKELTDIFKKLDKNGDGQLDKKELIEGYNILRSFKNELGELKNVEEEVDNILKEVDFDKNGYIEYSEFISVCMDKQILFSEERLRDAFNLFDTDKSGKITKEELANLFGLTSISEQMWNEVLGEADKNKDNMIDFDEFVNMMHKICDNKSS
The target of experiment [6] is Plasmodium falciparum protein kinase 6 (PK6, PF3D7_1337100) (UniProt Q8IDW1). Nature of the experiment: PfPK6 kinase inhibitors, biochemical, TCAMS library (AID 1159586). The settings on record: recombinant PfPK6, Kinase-Glo ATP depletion luminescence.
Plasmodium falciparum protein kinase 6 (PK6, PF3D7_1337100), sequence (Q8IDW1 1-305): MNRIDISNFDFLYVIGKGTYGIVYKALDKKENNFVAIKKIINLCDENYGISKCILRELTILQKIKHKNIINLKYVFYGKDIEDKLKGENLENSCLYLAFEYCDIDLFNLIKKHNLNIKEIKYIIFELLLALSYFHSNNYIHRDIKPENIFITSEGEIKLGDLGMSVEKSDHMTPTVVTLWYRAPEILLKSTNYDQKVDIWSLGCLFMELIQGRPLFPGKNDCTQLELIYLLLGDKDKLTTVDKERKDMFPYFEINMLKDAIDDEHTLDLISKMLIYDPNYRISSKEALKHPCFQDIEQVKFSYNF
Experiment [7] concerns the target Protein kinase 7 (PK7), Plasmodium falciparum 3D7 (PF3D7_0213400) (UniProt Q7YTF7). Nature of the experiment: inhibition of Plasmodium PK7 catalytic activity – biochemical, TCAMS antimalarial set, Kinase-Glo luminescence (AID 1159587). The settings on record: recombinant PfPK7, Kinase-Glo ATP depletion luminescence.
In experiment [8] the target is Calcium-dependent protein kinase 4 (Plasmodium falciparum (isolate 3D7)) (UniProt Q8IBS5). Kind of experiment: PfCDPK4 kinase inhibitors, biochemical, TCAMS library (AID 1159588; cut-off not given, nearly all actives have IC50 up to about 0.91 µM). To be noted: recombinant PfCDPK4, Kinase-Glo ATP depletion luminescence.
Calcium-dependent protein kinase 4 (Plasmodium falciparum (isolate 3D7)), sequence (Q8IBS5 whole entry, looked up): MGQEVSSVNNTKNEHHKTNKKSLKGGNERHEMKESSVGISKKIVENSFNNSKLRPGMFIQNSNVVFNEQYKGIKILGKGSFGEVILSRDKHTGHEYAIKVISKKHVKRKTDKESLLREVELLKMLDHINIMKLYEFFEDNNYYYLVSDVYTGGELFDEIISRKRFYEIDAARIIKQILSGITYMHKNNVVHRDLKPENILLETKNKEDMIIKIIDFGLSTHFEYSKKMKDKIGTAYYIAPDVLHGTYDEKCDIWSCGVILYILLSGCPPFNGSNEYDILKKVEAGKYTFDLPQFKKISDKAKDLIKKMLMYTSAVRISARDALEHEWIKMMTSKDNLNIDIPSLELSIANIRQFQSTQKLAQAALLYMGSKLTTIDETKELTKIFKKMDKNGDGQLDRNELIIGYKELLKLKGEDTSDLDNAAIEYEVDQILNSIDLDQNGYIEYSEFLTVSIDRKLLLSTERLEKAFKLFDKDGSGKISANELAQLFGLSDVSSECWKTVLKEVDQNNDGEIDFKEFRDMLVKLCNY

The structures appear in SMILES notation. Values without a mark were called inactive. For some of these results: Measured potencies and affinities stand elsewhere. Calls of active or inactive are those of the source. Unless noted, no rule for the calls is given here.

L-lactate dehydrogenase (Plasmodium falciparum (isolate CDC / Honduras)), sequence (Q27743 whole entry, looked up): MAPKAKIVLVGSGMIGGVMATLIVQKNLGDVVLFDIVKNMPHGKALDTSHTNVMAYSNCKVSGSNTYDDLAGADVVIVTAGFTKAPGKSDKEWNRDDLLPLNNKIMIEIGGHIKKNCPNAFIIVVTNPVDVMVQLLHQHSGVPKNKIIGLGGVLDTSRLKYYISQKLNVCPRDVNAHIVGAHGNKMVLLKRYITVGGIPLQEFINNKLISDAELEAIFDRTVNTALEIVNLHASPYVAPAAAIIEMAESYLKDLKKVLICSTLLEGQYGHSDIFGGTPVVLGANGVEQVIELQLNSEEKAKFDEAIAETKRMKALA
Protein kinase 7 (PK7), Plasmodium falciparum 3D7 (PF3D7_0213400), sequence (Q7YTF7 1-343): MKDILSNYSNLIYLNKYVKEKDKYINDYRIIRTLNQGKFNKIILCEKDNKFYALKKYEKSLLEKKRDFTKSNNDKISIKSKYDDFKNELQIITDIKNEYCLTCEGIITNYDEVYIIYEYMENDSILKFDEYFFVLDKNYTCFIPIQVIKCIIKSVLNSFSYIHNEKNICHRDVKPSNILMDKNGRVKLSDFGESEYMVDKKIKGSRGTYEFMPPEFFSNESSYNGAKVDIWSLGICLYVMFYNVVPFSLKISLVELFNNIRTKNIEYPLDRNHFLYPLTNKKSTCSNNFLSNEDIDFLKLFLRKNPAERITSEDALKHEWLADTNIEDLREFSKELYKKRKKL

Regarding `CC(=O)N[C@H](C(=O)Nc1cccc(-c2ccc(-c3nc4c(C)cccc4[nH]3)s2)c1)C(C)C`, the growth inhibition in experiment [1] is 29%; in experiment [4], 93% (active). Besides, the values for the inhibition in experiment [2] and in experiment [3] were 33% and 2%, respectively. In addition, the result in experiment [5], in experiment [6], in experiment [7] and in experiment [8] was inactive.
`CC(CCCCOCCc1ccccc1)NCC(O)c1cc(Cl)c(N)c(Cl)c1` (stereo not given): the results for the growth inhibition in experiment [1] and in experiment [4] were 95% (active) and 96% (active), respectively. For the same compound, the figures for the inhibition in experiment [2] and in experiment [3] were -5% and -1%, respectively. The outcome in experiment [5], in experiment [6], in experiment [7] and in experiment [8] was inactive.
For `CC(=O)c1ccc(-c2cccc3c(CC(=O)Nc4ccc5nccc(N6CCN(C)CC6)c5c4)cccc23)cc1`, the growth inhibition is 96% (active) in experiment [1] and 101% (active) in experiment [4]. The inhibition was 3% in experiment [2] and -11% in experiment [3]. The result in experiment [5], in experiment [6], in experiment [7] and in experiment [8] was inactive.
As for `Cc1ccc(F)c(C(=O)Nc2cccc(-c3nn4ccccc4c3-c3ccnc(Nc4cccc(F)c4)n3)c2)c1F`, the growth inhibition was 60% (active) in experiment [1] and 98% (active) in experiment [4]. For the same compound, the inhibition was 35% in experiment [2] and 6% in experiment [3]. For the same compound, the outcome in experiment [5], in experiment [6], in experiment [7] and in experiment [8] was inactive.
For the compound `COc1ccc(-c2nnc(Sc3ccc(C#N)c([N+](=O)[O-])c3)n2CC(C)C)cc1`, the growth inhibition was 78% (active) in experiment [1] and 97% (active) in experiment [4]. Also, the inhibition was 3% in experiment [2] and 4% in experiment [3]. Moreover, the result in experiment [5], in experiment [6], in experiment [7] and in experiment [8] was inactive.
As to `O=C(/C=C/c1ccc(Cl)c(Cl)c1)NC1CCN(Cc2ccc(O)cc2)C1` (stereo not given), the growth inhibition in experiment [1] was 4%; in experiment [4], 97% (active). Moreover, the values for the inhibition in experiment [2] and in experiment [3] were 15% and -1%, respectively. Besides, the result in experiment [5], in experiment [6], in experiment [7] and in experiment [8] was inactive.
Take `CC(=O)Nc1ccc(C(=O)Nc2cccc(-c3cccc(-c4nc5ccc(C(F)(F)F)cc5[nH]4)c3)c2)cn1`: the growth inhibition was 97% (active) in experiment [1] and 101% (active) in experiment [4]. Moreover, the values for the inhibition in experiment [2] and in experiment [3] were 8% and -2%, respectively. For the same compound, the result in experiment [5], in experiment [6], in experiment [7] and in experiment [8] was inactive.
Regarding `O=C(/C=C/c1ccc(Cl)c(Cl)c1)N1CCC(CCN2CCC(c3c[nH]c4ccncc34)CC2)CC1`, the growth inhibition in experiment [1] was 70% (active); in experiment [4] it was 101% (active). The inhibition in experiment [2] is 13%; in experiment [3], 2%. Also, the result in experiment [5], in experiment [6], in experiment [7] and in experiment [8] was inactive.
Regarding `Cc1ccc2[nH]cc(/C=C/C(=O)NC3CCC(CCN4CCc5ccc(C#N)cc5CC4)CC3)c2c1` (stereo not given), the growth inhibition in experiment [1] was 49%; in experiment [4], 93% (active). In addition, the inhibition in experiment [2] was 11%; in experiment [3] it was -4%. Also, the result in experiment [5], in experiment [6], in experiment [7] and in experiment [8] was inactive.
With `CC(C)(C)c1ccc(NC(=O)c2ccc(CN3CCCN(Cc4cccc(O)c4)CC3)cc2)cc1`, the growth inhibition in experiment [1] is 62% (active); in experiment [4], 102% (active). Also, the inhibition in experiment [2] was 54% (active); in experiment [3], 1%. Besides, the result in experiment [5], in experiment [6], in experiment [7] and in experiment [8] was inactive.
For the compound `Cn1cc(C2CCN(CCCCCNC(=O)/C=C/c3ccc(Cl)c(Cl)c3)CC2)c2cc(O)ccc21`, the growth inhibition in experiment [1] was -2%; in experiment [4], 94% (active). In addition, the results for the inhibition in experiment [2] and in experiment [3] were 11% and -2%, respectively. The outcome in experiment [5], in experiment [6], in experiment [7] and in experiment [8] was inactive.
Regarding `CN(C(=O)c1snnc1-c1ccccc1)C1CCN(CCCCCNC(=O)/C=C/c2ccc(Cl)c(Cl)c2)CC1`, the growth inhibition in experiment [1] was 58% (active); in experiment [4], 96% (active). The inhibition in experiment [2] is 44%; in experiment [3] it was 4%. For the same compound, the outcome in experiment [5], in experiment [6], in experiment [7] and in experiment [8] was inactive.
Consider `Cc1sc(CNCCCNc2cc(=O)c3ccccc3[nH]2)cc1Br`, for which the growth inhibition in experiment [1] is 83% (active); in experiment [4], 100% (active). The inhibition is 12% in experiment [2] and -3% in experiment [3]. The result in experiment [5], in experiment [6], in experiment [7] and in experiment [8] was inactive.
With `O=C(Cc1ccc(Cl)cc1)NC1CCN(c2ccnc3cc(Cl)ccc23)C1` (stereo not given), the growth inhibition in experiment [1] was 99% (active); in experiment [4] it was 82% (active). The figures for the inhibition in experiment [2] and in experiment [3] were 13% and -3%, respectively. Also, the result in experiment [5], in experiment [6], in experiment [7] and in experiment [8] was inactive.
As to `O=C(/C=C/c1ccc(Cl)c(Cl)c1)N1CCC(CN2CCC(c3c[nH]c4cnccc34)CC2)CC1`, the figures for the growth inhibition in experiment [1] and in experiment [4] were 100% (active) and 102% (active), respectively. Further, the inhibition in experiment [2] is 39%; in experiment [3], 7%. Further, the result in experiment [5], in experiment [6], in experiment [7] and in experiment [8] was inactive.
Take `Cc1cc(NC(=O)Nc2ccc(N(C)C)cc2)c2cc(Cl)ccc2n1`: the growth inhibition was 50% (active) in experiment [1] and 100% (active) in experiment [4]. In addition, the results for the inhibition in experiment [2] and in experiment [3] were -4% and 3%, respectively. Besides, the result in experiment [5], in experiment [6], in experiment [7] and in experiment [8] was inactive.
For `O=[N+]([O-])c1cccc(CNCC2CCC(CNCc3cccc([N+](=O)[O-])c3)CC2)c1` (stereo not given), the growth inhibition in experiment [1] was 76% (active); in experiment [4] it was 100% (active). Moreover, the inhibition in experiment [2] is 39%; in experiment [3], -1%. Further, the outcome in experiment [5], in experiment [6], in experiment [7] and in experiment [8] was inactive.
On to `Cc1cccc2[nH]c(-c3ccc(-c4cccc(C(=O)NCCN5CCCC5)c4)s3)nc12`, for which the growth inhibition is 2% in experiment [1] and 94% (active) in experiment [4]. The inhibition in experiment [2] is 22%; in experiment [3], 4%. Besides, the outcome in experiment [5], in experiment [6], in experiment [7] and in experiment [8] was inactive.
Take `O=C(CCn1cncn1)N1CCCC(c2[nH]c3ccccc3c2-c2ccncc2)C1` (stereo not given): the growth inhibition in experiment [1] is 79% (active); in experiment [4] it was 97% (active). Besides, the inhibition in experiment [2] was 1%; in experiment [3], -1%. Also, the outcome in experiment [5], in experiment [6], in experiment [7] and in experiment [8] was inactive.
As to `CCN1CCC(N(Cc2ccc(-c3ccc(C(F)(F)F)cc3)cc2)C(=O)Cn2c(CCc3cccc(F)c3F)cc(=O)c3c2CCC3)CC1`, the growth inhibition in experiment [1] is 85% (active); in experiment [4], 89% (active). For the same compound, the inhibition in experiment [2] is 49%; in experiment [3], -1%. Also, the result in experiment [5], in experiment [6], in experiment [7] and in experiment [8] was inactive.
